Experimental data from PubChem BioAssay AID2783 (National Center for Advancing Translational Sciences (NCATS), 2010).
Results filed as inconclusive are left out. Calls come from the whole dose curve; as a rule, active = well fitted inhibition curve with a large enough effect in the polarisation, with a control signal flat (not every such curve was filed as active); inconclusive = small, poorly fitted or top-dose-only effect, or effect the other way, or a change in a side signal; inactive = no such curve, though single readings can be large or run the other way; the % refers to the polarisation.

Molecular target: Menin (Homo sapiens) (UniProt O00255)
Sequence (O00255 whole entry, looked up): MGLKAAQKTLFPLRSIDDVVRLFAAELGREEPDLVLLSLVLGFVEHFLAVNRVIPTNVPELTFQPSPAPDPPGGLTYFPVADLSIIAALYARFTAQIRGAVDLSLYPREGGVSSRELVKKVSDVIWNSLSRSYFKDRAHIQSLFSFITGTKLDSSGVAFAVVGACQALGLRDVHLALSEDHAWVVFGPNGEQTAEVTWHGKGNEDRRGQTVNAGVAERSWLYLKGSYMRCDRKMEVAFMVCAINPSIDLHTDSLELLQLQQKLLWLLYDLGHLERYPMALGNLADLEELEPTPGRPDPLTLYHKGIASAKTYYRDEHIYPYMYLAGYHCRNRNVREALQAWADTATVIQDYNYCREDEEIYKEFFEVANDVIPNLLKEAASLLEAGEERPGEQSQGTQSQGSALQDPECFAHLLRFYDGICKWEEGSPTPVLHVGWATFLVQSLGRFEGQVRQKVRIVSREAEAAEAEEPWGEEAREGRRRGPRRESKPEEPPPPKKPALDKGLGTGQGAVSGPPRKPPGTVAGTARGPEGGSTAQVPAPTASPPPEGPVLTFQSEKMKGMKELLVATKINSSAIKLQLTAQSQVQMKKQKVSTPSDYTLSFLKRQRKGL
Experiment: Confirmation of Inhibitors Targeting the Menin-MLL Interaction in MLL Related Leukemias: Competition With Fluorescein Labeled MLL-derived Peptide
Details: Fluorescence polarization, fluorescein-MLL peptide displacement from menin; series mostly up to 100 µM; activity change, negative = inhibition: at the top concentration
% is set by controls: 0 for no effect and ±100 for the full control effect.

Activity change, negative = inhibition, inactive:
c1ccc2c(c1)nc(N1CCOCC1)c1c3ccccc3[nH]c21 -2.11% [at 288 µM]
COCCNC(=O)C(OC(=O)c1nsc(Cl)c1Cl)C(C)C (stereo not drawn) -6.55%
CCc1ccc(NC(=O)CSc2nc(O)cc(=O)n2C2CCCC2)cc1 -11.7%
COc1ccc(CN2CCC(Cc3ccccc3)CC2)c(C)c1C -1.64%
CCc1ccc2c(c1)C(NC(C)=O)C(=O)N2CCN1CCOCC1 (stereo not drawn) -28.6%
O=C(NCC1CCCO1)c1ccc(OC2CCN(C(=O)C3CC3)CC2)cc1 (stereo not drawn) 2.79%
O=C(Nc1cc(Br)ccc1O)c1cc(-c2cccs2)on1 3.78%
O=C(N/N=C/c1cn(-c2ccccc2)nc1-c1cc2ccccc2o1)c1ccccc1Br -4.27%
COc1ccccc1/C=N/n1c(N)c(S(=O)(=O)c2cccs2)c2nc3ccccc3nc21 3.33% [at 288 µM]
CCCNC(=O)c1ccc2c(=O)c(O)c(C)[nH]c2c1 -14.9%
O=C1NC(=S)N/C1=C/c1ccc2ccccc2c1 49.6% [at 288 µM]
COc1ccccc1/C=C/C(=O)NC(=S)Nc1ccc(S(=O)(=O)N(C)c2ccccc2)cc1 -15.9%
COc1ccc(CCNCc2cc(C)n(-c3ccc(OC)cc3)c2C)cc1 -0.328%
OC(c1ccccn1)(c1ccccn1)c1ccccn1 -4.63% [at 288 µM]
CN(CCOc1ccc(Cl)cc1)CC(O)c1ccccc1 (stereo not drawn) -7.96% [at 288 µM]
O=C(/C=C/c1ccccc1)c1cccs1 -28.1% [at 288 µM]
O=[N+]([O-])c1ccc(S(=O)(=O)c2ccccc2)nc1 0.487% [at 288 µM]
CC(=O)O[C@H]1CSC[C@H]1NC(=O)c1ccccc1 -0.821%
COc1cc(OC)cc(C(=O)N/N=C/c2ccc(OC)c(COc3ccc4ccccc4c3)c2)c1 -9.2%
COc1ccc(NC(=O)N2CC[C@@]3(CCCN(C(=O)c4csnn4)C3)C2)cc1 -0.89%
Cn1c(=O)n(C)c2cc3[nH]cnc3cc21 3.61%
CC(c1ccccc1)c1nnc(NC(=O)Nc2ccccc2F)s1 (stereo not drawn) 0.65% [at 288 µM]
Cn1c(=O)[nH]c(=O)c2c1nc(Br)n2CCSc1nc2ccccc2o1 -1.95% [at 288 µM]
COCC(=O)Nc1cccc2ccccc12 -12.3%
COc1ccc2[nH]c(=O)c(CN(Cc3cccs3)C(=S)Nc3cccc(C)c3)cc2c1 -11.2%
CC(CC(=O)Nc1nc2ccccc2[nH]1)n1ccnc1 (stereo not drawn) -18.8%
O=C(Nc1nnc(SCc2ccc(F)cc2)s1)c1ccc2c(c1)C(=O)N(c1ccccc1Cl)C2=O -9.5% [at 288 µM]
Cc1cc2c(c(=O)n1Cc1ccccc1)C1O[C@](c3ccsc3)(Cc3cc(C#N)ccc31)O2 -6.23% [at 25 µM]
NS(=O)(=O)c1ccc(NC(=O)c2ccc(S(=O)(=O)N3CCc4ccccc43)cc2)cc1 43.2% [at 288 µM]
CCOC(=O)N1CCN(Cc2nnc(-c3ccccc3C)o2)CC1 -11.6%
CCn1cnc2c1c(=O)n(CC(=O)O)c(=O)n2Cc1ccccc1 -2.36% [at 288 µM]
Cc1cc(N2CCOCC2)nc2ccc(Cl)cc12 4.05%
Cc1cccc(Nc2nnc(SCC(=O)NC(=O)Nc3ccc4c(c3)OCCO4)s2)c1 -16%
